Shown are actives, neighbours in structure and some others; about 5% of the full set was active somewhere.
PREPL inh: inhibits the human prolyl oligopeptidase-like enzyme. recombinant PREPL, fluorescence polarization activity-based probe. inhibition, % at 5.96 µM. hit rate 0.68% among 320,000; in the data active = inhibition above about 43%;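 also: 0% = enzyme with DMSO and 100% = wells lacking enzyme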
ALR inh: human ALR oxidase inhibition via reduced H2O2. P55789. purified ALR, DTT oxidation, H2O2 HRP-luminol luminescence. inhibition, % (no concentration beside the values). hit rate 3.8% among 290,000. AID 485317;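 active = mean replicate inhibition above about 79%, with every replicate also reaching it, limit read from the data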
CHT inh: inhibits the human high affinity choline transporter; CHT-expressing cells, membrane potential dye, choline response; hits give low values; hit rate 0.86% among 310,000; Q9GZV3; B-score at 10 µM; AID 488975;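 active = B-score over 3 SD under the library average, and starting fluorescence ratio not unusually high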;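 also: choline stimulus applied at its EC90 after an EC20 pre-addition; B-score computed on integrated fluorescence ratio after choline addition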
AI-2 QS mod: modulates the Vibrio harveyi AI-2 quorum sensing system; Vibrio harveyi JMH597 AI-2 luminescence/OD600 ratio, 9 h; hits give low values; strain lacks LuxN and CqsS sensors; 0 = neutral-control median; activity change, % at 7.5 µM; hit rate 0.4% among 300,000; AID 2094; in the data active = activity change below about -75%, passing the limit was not always enough;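 also: luminescence divided by OD600 gain over 9 h not by final OD600 alone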
CHT allo act: allosterically activates the human high affinity choline transporter; Q9GZV3; CHT-expressing cells, membrane potential dye, choline EC20; hits give high values; LV-AA mutant CHT in HEK293 cells; B-score at 10 µM; hit rate 0.49% among 310,000; AID 488977;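 active = initial fluorescence not abnormally high and integrated response B-score, plate-corrected, over 3 SD above library mean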
CHT activ conf: confirmation of human choline transporter (CHT) activators | shares compounds with CHT allo act | activation, % at 10 µM | CHT-expressing cells, membrane potential dye fluorescence (FDSS); % of choline EC20–EC90 response window; HEK293 expressing CHT LV-AA mutant; choline added at its EC20 | hit rate 91% among 2,500 | AID 504833;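 active = primary screen active, with duplicate mean activation above negative control mean plus 3 SD, cut at about 11% in these data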
HEK293 MP dye: counter-screen for CHT activators: effect in parental HEK293 cells. hit rate 62% among 2,500. membrane potential dye fluorescence (FDSS); measured after EC20 choline addition. shares compounds with CHT allo act. ratio readout change at 10 µM, hits read low;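 active = duplicate-averaged ratio beyond 3 SD from buffer wells, up or down, though filed actives are nearly all decreases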
The depositor's hits bear a star; i = inactive; ? = inconclusive; / = not tested or not shown.

SMILES | PREPL inh | ALR inh | CHT inh | AI-2 QS mod | CHT allo act | CHT activ conf | HEK293 MP dye
ClCc1cc2ccccc2nc1Cl | 1 | -5 | i | 10 | i | / | /
COc1cccc(CNC(=O)CCC2CCCN(c3cc(C)nc(N(C)C)n3)C2)c1 (stereo unspecified) | -13 | -12 | i | 2 | i | 48* | -40*
Cc1ccc(-c2nn3c(C)nnc3s2)cc1NC(=O)c1cccnc1 | 24 | -13 | i | 17 | 8.3* | 59* | -54*
Cc1cc(N2CCCN(C)CC2)nc2cc(Cl)ccc12 | 36 | -15 | i | -21 | i | 35* | -50*
CCc1cc(CNC(=O)c2ccc(OC3CCN(CCc4ccccc4)CC3)cc2)on1 | -8 | -19 | i | 14 | 6.5* | -4 | -25*
Cc1c(Br)c([N+](=O)[O-])nn1CC(=O)Nc1ccc(C(N)=O)cc1 | 14 | -6 | i | 6 | i | / | /
CCN(CC)CCNc1ccnc2cc(Cl)ccc12 | 5 | -11 | i | 21 | 7.4* | 51* | -84*
Cc1c(CCOC(=O)CC23CC4CC(CC(C4)C2)C3)sc[n+]1CC(=O)c1ccc(Br)cc1 | 37 | 2 | i | 39 | i | 28* | -25*
COCc1nnc(NC(=O)c2cccc(NC(=O)c3ccccc3)c2)s1 | 21 | 7 | i | 26 | i | / | /
CC[n+]1ccc(C)c2cc(SC(F)(F)F)ccc21 | 30 | -9 | i | 34 | 6.9* | 33* | -52*
CC1(C(=O)N/N=C/c2ccc3c(c2)OCO3)CC1(Br)Br (stereo unspecified) | -12 | -2 | i | 12 | i | / | /
CCCCNC(=S)Nc1cccc(S(=O)(=O)NC2=NCCC2)c1 | 13 | -4 | i | 6 | i | / | /
CN1CCN(c2ccc(Cl)cc2NC(=O)C2COc3ccccc3O2)CC1 (stereo unspecified) | 11 | -8 | i | 19 | i | 0 | i
Oc1ccc(N=Nc2nc(-c3ccccc3)c(-c3ccccc3)[nH]2)cc1 | 15 | 14 | i | 28 | i | / | /
Cc1nc2ccccn2c1C(=O)N/N=C/c1ccc([N+](=O)[O-])o1 | 18 | -21 | i | ? | i | 31* | -39*
O=C(NCCOc1ccc(F)cc1)C1CCC(=O)N(CCN2CCOCC2)C1 (stereo unspecified) | 10 | -2 | i | 20 | i | / | /
O=C(N/C(=C\c1ccc([N+](=O)[O-])cc1)C(=O)N1CCCCC1)c1ccccc1 | 10 | 11 | i | 18 | i | / | /
O=C(Nc1ccccc1C(=O)NCCN1CCOCC1)c1cccc([N+](=O)[O-])c1 | 18 | -3 | i | 5 | i | 58* | -57*
COc1cc2ccccc2cc1C(=O)Nc1ccc(Cl)cn1 | -1 | -6 | i | 7 | i | / | /
S=C(NCCCN1CCOCC1)N1CCOCC1 | 7 | -1 | i | 8 | i | / | /
Oc1ccc(C(=S)N2CCCC2)cc1 | 5 | 9 | i | 30 | i | / | /
Cc1nn(C)cc1CN1CCCC(C(=O)c2ccc(-c3ccccc3)c(F)c2)C1 (stereo unspecified) | -37 | -13 | i | 24 | i | / | /
O=C(Cc1cccs1)N(Cc1ccco1)C1(C(=O)NC2CCCCC2)CCCCC1 | 6 | / | i | 17 | i | 55* | i
COc1ccc(C2=NC(C)(C)Cc3cc(OC)c(OC)cc32)cc1OC | 4 | -16 | i | 16 | i | 72* | -83*
CC(C)CN(C(=O)COC(=O)CCCc1c[nH]c2ccccc12)c1c(N)n(Cc2ccccc2)c(=O)[nH]c1=O | -24 | 1 | i | 23 | i | / | /
CCN(CC)CCCNc1cc(C)nc2cc(-c3cccs3)nn12 | -8 | -13 | i | 19 | 9.1* | 62* | -84*
CCOc1cc(/C=C/c2cc(C(=O)O)c3ccccc3n2)ccc1OC | -11 | 1 | i | 22 | i | / | /
COCCCNc1ncnc2ccc(C)cc12 | 5 | -1 | i | -2 | i | 18* | -34*
